Source: the supplement of paper PMC10338343

System: MILI (PIWIL2) piRISC loaded with L1MC piRNA (26 nt)
Test: pre-steady-state target cleavage rate (min^-1); guide: L1MC piRNA 5'p-UAACUAAAUACUAUGCAAGCUGUAGG; MIWI and MILI are mouse PIWI proteins and EfPiwi is from a freshwater sponge; tags in brackets are library labels; higher = faster piRNA-guided slicing of the target
Conditions: auxiliary factor: none (no GTSF1)
Summary of the method: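 The pre-steady-state cleavage rate came from a burst-and-steady-state fit to pooled data from three Cleave-'n-Seq trials, in which uncleaved targets were sequenced and normalised to depth and to weakly complementary targets. Each reaction held 0.1 nM transcribed, DNA-blocked target RNA library and 1 nM active affinity-purified piRISC carrying one synthetic guide, with or without 500 nM GTSF1 partner protein, in HEPES–potassium acetate buffer at 33 °C for 0–8 or 0–960 min. k3 was capped at 0.0001 min^-1.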

pre-steady-state target cleavage rate, < 0.0001:
UCCUGGAUGUCGAACGAUAGUAUAUUAGUUA, UCCUGGAUGUCGAACCAUAGUUUUUAGUAA, UCCUGGAUGUCGAACCAUAGUCAUUUAGUUA, UCCUGGAUGUCGAACGUUACUUUUUAGUUA
